Results filed as inconclusive are left out. Activity calls are given as the source filed them. Unless noted, calls come from the whole dose curve; as a rule, active = well fitted curve in the direction sought with a large enough effect in the repeat runs; inconclusive = weak or mixed curves; inactive = no such curve, though single readings can be large; an effect the other way counts as inactive or inconclusive.
Tests used:
[1] = qHTS assay to identify small molecule agonists of the vitamin D receptor (VDR) signaling pathway - cell viability counter screen (AID 743224); note: series mostly up to about 63 µM; nearly all actives have a fitted effect of over 50% in size
Method in brief: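 Here cell health was gauged by luminescent ATP detection (CellTiter-Glo, 30 min RT) in VDR-bla cells that had been incubated with test compounds for 16 h at 37C and 5% CO2.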

[2] = qHTS assay to identify small molecule antagonists of the vitamin D receptor (VDR) signaling pathway - cell viability counter screen (AID 743225); note: nearly all actives have a fitted effect of over 50% in size
Method in brief: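 VDR-UAS-bla HEK 293T cells were plated and incubated 4 h at 37C, then dosed with compound plus 3 nM (final) 1-alpha,25-dihydroxyvitamin D3 for 16 h. After the 2 h beta-lactamase read, viability in the same wells was read as CellTiter-Glo luminescence after 30 min at room temperature.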

[3] = qHTS assay to identify small molecule agonists of the NFkB signaling pathway (AID 1159509; active = well fitted curve in the direction sought with a large enough effect in the signal ratio in the repeat runs, not every such curve was filed as active; the % refers to the signal ratio; note: series mostly up to about 61 µM)
Method in brief: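 After overnight attachment, reporter cells received test compounds, DMSO or positive controls and were incubated 5 hr at 37 C. FRET substrate was then added for 1.5 hr at room temperature before dual-emission fluorescence reading.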

[4] = qHTS assay to identify small molecule agonists of the NFkB signaling pathway - cell viability counter screen (AID 1159515; calls by dose curve; note: series mostly up to about 61 µM; nearly all actives have a fitted effect of over 55% in size)
Method in brief: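 5 hr compound treatment of NFkB-bla ME-180 cells (2,000/well, seeded overnight beforehand), followed by reporter substrate for 1.5 hr. CellTiter-Glo added afterward; luminescence after 30 min RT.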

[5] = qHTS assay to identify small molecule agonists of the endoplasmic reticulum stress response signaling pathway (AID 1159516; active = well fitted activation curve with a large enough effect in the signal ratio in the repeat runs, not every such curve was filed as active; the % refers to the signal ratio)
Method in brief: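 Reporter HeLa cells (ESRE-beta-lactamase) underwent 5 hr compound incubation at 37 C and 5% CO2 in quantitative HTS format. Detection followed 2 hr of FRET substrate loading at room temperature.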

[6] = qHTS assay to identify small molecule agonists of the endoplasmic reticulum stress response signaling pathway - cell viability counter screen (AID 1159517; calls by dose curve;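 note: HeLa cells carrying an ER stress response element beta-lactamase reporter; series mostly up to about 61 µM; nearly all actives have a fitted effect of over 50% in size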)
Method in brief: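 Luminescence readout: CellTiter-Glo, 30 min RT, same wells as the ESRE-bla reporter read. HeLa ESRE-bla, 1,500 cells/well, o/n 37 C; cpd 5 hr 37 C/5% CO2.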

[7] = target: Nuclear receptor ROR-gamma (Homo sapiens) (UniProt P51449); experiment: qHTS assay to identify small molecule antagonists of the retinoid-related orphan receptor gamma (ROR-gamma) signaling pathway (AID 1159521;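 note: CHO cells with doxycycline inducible ROR-gamma driving an RORE luciferase reporter; top concentration of the series differs between compounds; nearly all actives have a fitted effect of over 50% in size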)
Method in brief: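 Tet-on ROR-gamma CHO cells with ROR response element-luciferase reporter; compounds added 2 hr before 1 uM doxycycline induction, then 16 hr at 37 C. Antagonism scored as decreased ONE-Glo luminescence.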

[8] = qHTS assay to identify small molecule agonists of the AP-1 signaling pathway - cell viability counter screen (AID 1159525; calls by dose curve; note: nearly all actives have a fitted effect of over 55% in size)
Method in brief: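 ME-180 AP-1-bla, 2500 cells/well, Opti-MEM + 0.5% dialyzed FBS; overnight 37 °C; cpd 15-pt titration, 5 h 37 °C; CellTiter-Glo 30 min RT; luminescence read; normalised to TOAB and DMSO controls.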

[9] = qHTS assay to identify small molecule agonists of the AP-1 signaling pathway (AID 1159526; calls by dose curve)
[10] = target: Retinoic acid receptor RXR-alpha (Homo sapiens) (UniProt P19793); experiment: qHTS assay to identify small molecule agonists of the RXR signaling pathway (AID 1159527; calls by dose curve; note: nearly all actives have a fitted effect of over 35% in size)
Chain of Retinoic acid receptor RXR-alpha (Homo sapiens) (P19793 whole entry, looked up): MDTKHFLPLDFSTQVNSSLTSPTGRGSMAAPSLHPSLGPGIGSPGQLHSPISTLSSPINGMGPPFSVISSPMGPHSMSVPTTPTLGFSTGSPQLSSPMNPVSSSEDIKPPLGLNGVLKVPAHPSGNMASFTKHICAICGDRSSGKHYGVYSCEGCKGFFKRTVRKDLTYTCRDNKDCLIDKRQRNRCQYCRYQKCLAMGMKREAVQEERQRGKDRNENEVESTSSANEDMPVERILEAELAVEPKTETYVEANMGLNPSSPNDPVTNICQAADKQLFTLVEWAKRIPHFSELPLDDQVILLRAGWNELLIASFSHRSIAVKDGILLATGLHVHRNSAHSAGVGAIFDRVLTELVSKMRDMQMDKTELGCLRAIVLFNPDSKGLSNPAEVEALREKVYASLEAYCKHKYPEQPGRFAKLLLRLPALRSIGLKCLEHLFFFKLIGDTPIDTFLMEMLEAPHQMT
Method in brief: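 GeneBLAzer RXR-alpha-UAS-bla HEK 293T cells in 2% charcoal-stripped FBS medium were exposed to compounds for 16 hr at 37 C in agonist mode. Beta-lactamase reporter read as 460/530 nm FRET ratio after 2 hr substrate loading.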

[11] = qHTS assay to identify small molecule agonists of the RXR signaling pathway - cell viability counter screen (AID 1159529)
Method in brief: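 RXR-alpha-UAS-bla HEK 293T cells in medium with 2% charcoal-stripped FBS were pre-incubated 5 hr, then compound-treated 16 hr at 37 C. Viability was read by CellTiter-Glo luminescence in the same wells as the beta-lactamase assay, with tetraoctyl ammonium bromide as positive control.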

[12] = qHTS assay to identify small molecule antagonists of the retinoid acid receptor (RAR) signaling pathway - cell viability counter screen (AID 1159551); note: nearly all actives have a fitted effect of over 35% in size
Method in brief: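 Seed C3RL4 cells; next day add compound, then retinol to 1 uM final; incubate 6 h at 37 C; add CellTiter-Glo; read luminescence after 30 min at RT.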

[13] = qHTS assay to identify small molecule antagonists of the retinoic acid receptor (RAR) signaling pathway (AID 1159552; note: nearly all actives have a fitted effect of over 50% in size)
Method in brief: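 Retinol signaling pathway inhibitors screened in C3RL4 RARE-luciferase reporter cells seeded overnight at 37 C, then compounds added with 1 uM (final) retinol as pathway substrate. After 6 hr at 37 C, luciferase luminescence read after 30 min at room temperature.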

[14] = qHTS assay to identify small molecule agonists of the retinoic acid receptor (RAR) signaling pathway (AID 1159553)
Method in brief: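 Activation of retinol signaling was monitored via a RARE luciferase reporter in C3RL4 cells. After 6 hr compound treatment at 37 C, detection reagent was added for 30 min at room temperature before luminescence reading.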

[15] = qHTS assay to identify small molecule antagonists of the estrogen related receptor (ERR) signaling pathway - cell viability counter screen (AID 1224818);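 note: series mostly up to about 46 µM; viability measured after 17.5 h of compound exposure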
Method in brief: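 In the same ERR cell assay, compound-treated wells (17.5 h, 37 C) were multiplexed with a fluorogenic viability reagent, CellTiter-Fluor, read after 30 min to flag cytotoxic substances.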

[16] = qHTS assay to identify small molecule antagonists of the estrogen related receptor signaling pathway with the pleiotropic PPARgamma coactivator (PGC) cell viability counter screen (AID 1224822; note: series mostly up to about 46 µM)
Method in brief: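 Compounds in DMSO, with positive and negative controls, were applied to PGC/ERR cells (2,000/well) and left 17.5 h at 37 C before CellTiter-Fluor detection.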

[17] = qHTS assay to identify small molecule antagonists of the retinoid-related orphan receptor gamma (ROR-gamma) signaling pathway - cell viability counter screen (AID 1159520); note: nearly all actives have a fitted effect of over 50% in size
Method in brief: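 Tet-on ROR gamma CHO cells (1,000/well) were plated 4 hr, given compounds in DMSO for 2 hr at 37 C, then induced with 1 uM final doxycycline for 16 hr. Viability was read as ATP by CellTiter-Glo luminescence after 30 min.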

Measured: Potency

CC(=O)c1ccc(S(=O)(=O)NC(=O)NC2CCCCC2)cc1
not listed: [17]
inactive: all other assays above

Oc1cccc(O)c1
not listed: [10] | [15] | [16]
inactive: all other assays above

CN(C)C=O
not listed: [15] | [16] | [17]
inactive: all other assays above

O=[N+]([O-])c1ccc(O)cc1
not listed: [7] | [10] | [15] | [16]
inactive: all other assays above

CO[C@H]1C=CO[C@@]2(C)Oc3c(C)c(O)c4c(O)c(c(/C=N/N5CCN(C)CC5)c(O)c4c3C2=O)NC(=O)/C(C)=C\C=C[C@H](C)[C@H](O)[C@@H](C)[C@@H](O)[C@@H](C)[C@H](OC(C)=O)[C@@H]1C
not listed: [10] | [14] | [15] | [16]
inactive: all other assays above

CC(C)CC(C)CC(O)CC(C)C (stereo not given)
not listed: [10] | [15] | [16] | [17]
inactive: all other assays above

CN/C(=C\[N+](=O)[O-])NCCSCc1ccc(CN(C)C)o1
not listed: [5] | [14]
inactive: all other assays above

O=C(O)CN(CC(=O)O)CC(=O)O
not listed: [14] | [15] | [16] | [17]
inactive: all other assays above

Cc1cccc(Nc2cc(Cl)nc(SCC(=O)O)n2)c1C
not listed: [10] | [15] | [16]
inactive: all other assays above

Source: PubChem BioAssay (Tox21)
